± gives the standard deviation of the averaged measurements.
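Note: End-point A600 read in BHI broth at 37 °C with 2% DMSO, inhibition computed as (1 − OD with compound plus ceftriaxone ÷ OD with ceftriaxone only) × 100.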

The test deals with Listeria monocytogenes 10403S. In words: growth inhibition relative to ceftriaxone-alone control; higher = stronger potentiation of ceftriaxone growth inhibition. As to conditions: 10 µM; ceftriaxone 1 ug/ml; 12 h.
For the compound `COc1ccc(Nc2ncc(-c3ccccc3)o2)cc1OC`, the growth inhibition was determined as 10.7 ± 3.4%.

As for `CC1(C)CNc2cc(NC(=O)c3cccnc3NCc3ccncc3)ccc21` [Motesanib Diphosphate (AMG-706)], the growth inhibition came to 22.2 ± 22%.

Take `COc1ccc(S(=O)(=O)N(C(C)=O)c2ccccc2/C=C/c2cc[n+]([O-])cc2)cc1`: the growth inhibition was 13.3 ± 8.8%.

For the compound `CS(=O)(=O)CCN(CC#N)Cc1ccc(-c2ccc3ncnc(Nc4ccc(OCc5cccc(F)c5)c(Cl)c4)c3c2)o1`, the growth inhibition is 1.01 ± 5.1%.

As to `Fc1ccc(-c2nn3ncccc3c2-c2ccnc(Nc3ccc4c(c3)OCCO4)n2)cc1`, the growth inhibition is -7.99 ± 5.2%.

As for `NC(=O)c1ccc(Oc2nccc(-c3c(-c4ccc(F)cc4)ncn3C3CCNCC3)n2)cc1`, the growth inhibition is -2.66 ± 0.33%.

In the case of `CCN1CCC(CC(=O)Nc2n[nH]c3nnc(-c4cccc(F)c4F)cc23)CC1`, the growth inhibition was 7 ± 6.8%.

In the case of `O=C(NCc1ccccc1)c1csc(Nc2ccncn2)n1` [Thiazovivin], the growth inhibition is 5.95 ± 11%.

For the compound `CCC[C@H](NC(=O)/C(C#N)=C/c1cccc(Br)n1)c1ccccc1`, the growth inhibition came out at 99.32 ± 0.54%.

Turning to `O=C(Nc1cc(C(F)(F)F)cc(C(F)(F)F)c1)c1cc(Cl)ccc1O`, the growth inhibition was 97.6 ± 0.39%.

In the case of `O=C(Nc1n[nH]c2nc(-c3ccco3)ccc12)C1CC1`, the growth inhibition came out at 0.454 ± 0.64%.

Turning to `COc1ccc(COc2cc3oc(=O)c4cc(C(C)O)ccc4c3cc2OC)cc1` (stereo not given) [Palomid 529], the growth inhibition is 18 ± 10%.

As to `Cc1ccc(-c2cc3c(NC(=O)C4CC4)ncnc3o2)cc1`, the growth inhibition is -3.41 ± 5.3%.

For `CCS(=O)(=O)c1ccc(OC)c(Nc2ncc(-c3ccccc3Cl)o2)c1`, the growth inhibition was -2.57 ± 15%.

As to `COc1c(C(N)=O)cc(-c2ccc(Cl)cc2)cc1-c1ccc(S(N)(=O)=O)cc1`, the growth inhibition is 1.37 ± 1.2%.

These data come from the supplement of paper PMC5641865, “A screen for kinase inhibitors identifies antimicrobial imidazopyridine aminofurazans as specific inhibitors of the Listeria monocytogenes PASTA kinase PrkA” (The Journal of Biological Chemistry, 2017).
